ROC1-CUL1 inh – inhibitors of human ROC1-CUL1 ubiquitin ligase activity | E3 ubiquitin-protein ligase RBX1 (Homo sapiens) + Cullin-1 (Homo sapiens), P62877+Q13616 | in vitro K48 di-Ub FRET, acceptor:donor ratio, 45 min | inhibition, % at 10 µM | actives 0.6% (n = 140,000); in the data active = inhibition above about 25%
Target sequence (P62877 whole entry, looked up): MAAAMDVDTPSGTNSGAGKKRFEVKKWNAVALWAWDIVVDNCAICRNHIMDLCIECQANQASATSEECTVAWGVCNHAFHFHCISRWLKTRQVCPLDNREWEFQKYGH
Target sequence (Q13616 whole entry, looked up): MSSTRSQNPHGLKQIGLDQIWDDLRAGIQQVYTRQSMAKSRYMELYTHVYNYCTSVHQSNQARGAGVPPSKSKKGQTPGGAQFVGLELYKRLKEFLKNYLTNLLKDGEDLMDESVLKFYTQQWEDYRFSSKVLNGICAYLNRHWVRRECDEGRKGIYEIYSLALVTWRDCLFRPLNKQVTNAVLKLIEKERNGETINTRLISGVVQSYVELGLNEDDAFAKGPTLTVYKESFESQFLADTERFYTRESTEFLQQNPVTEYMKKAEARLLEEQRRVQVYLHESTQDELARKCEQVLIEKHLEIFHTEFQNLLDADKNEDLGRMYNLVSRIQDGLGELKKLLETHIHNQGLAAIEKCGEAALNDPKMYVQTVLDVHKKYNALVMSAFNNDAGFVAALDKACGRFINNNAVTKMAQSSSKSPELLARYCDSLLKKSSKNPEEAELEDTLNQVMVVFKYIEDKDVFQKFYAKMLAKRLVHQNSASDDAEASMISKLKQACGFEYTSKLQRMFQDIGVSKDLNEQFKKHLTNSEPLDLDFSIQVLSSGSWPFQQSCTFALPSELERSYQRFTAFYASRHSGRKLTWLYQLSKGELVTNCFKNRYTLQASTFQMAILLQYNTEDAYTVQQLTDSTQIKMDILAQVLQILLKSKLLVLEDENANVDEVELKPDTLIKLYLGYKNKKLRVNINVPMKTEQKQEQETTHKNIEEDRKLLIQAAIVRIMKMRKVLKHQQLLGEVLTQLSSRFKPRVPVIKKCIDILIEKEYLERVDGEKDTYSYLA
Hits are given with their value. The entries come from a sample that favours hits as a whole.

Cc1ccc(CNC(=O)C2CCN(C(=O)c3ccccc3F)CC2)cc1 was read as ROC1-CUL1 inh inactive.
Screening COc1ccc(N2C(=O)/C(=C/c3c(F)cccc3Cl)SC2=S)cc1 returned ROC1-CUL1 inh inactive.
`COc1cc(C2C3=C(CC(C)(C)CC3=O)N(c3ncn[nH]3)C(=N)C2C#N)ccc1OCc1ccccc1` (stereo not given) gave ROC1-CUL1 inh 32.1.
Screening CCC(Oc1ccccc1F)C(=O)NC1CCCC1 (stereo not given) returned ROC1-CUL1 inh inactive.
`CCOc1cc(/C=C2/C(=O)NN(c3ccc(F)cc3)C2=O)ccc1OC(C)C` gave ROC1-CUL1 inh inactive.
For CC(C)CC(=O)NC(=S)Nc1sc2c(c1C(N)=O)CCCC2 the results were ROC1-CUL1 inh inactive.
Screening O=C(O)CCCC(=O)NC1CCCCCC1 returned ROC1-CUL1 inh inactive.
CCC(=O)N1c2ccccc2C(C)(c2ccccc2)CC1(C)C (stereo not given) was read as ROC1-CUL1 inh inactive.
For CCOC(=O)c1cccc(-c2nc3cc(OC)c(OC)cc3c(=O)o2)n1 the results were ROC1-CUL1 inh inactive.
For Clc1nc2ccccc2n2c(-c3ccccc3)nnc12 the results were ROC1-CUL1 inh 25.2.
Screening CC1(N2CCCCC2)C(=O)c2ccccc2C1=O returned ROC1-CUL1 inh inactive.
Screening COc1cccc(/C=C2\C(=O)Nc3ccc(Br)cc32)c1 returned ROC1-CUL1 inh inactive.
Screening O=C1N(c2ccccc2)N=C(c2ccccc2)C1(Br)Br returned ROC1-CUL1 inh 60.1.
For Nc1nc2ccc(N)c(Cl)c2c(=O)[nH]1 the results were ROC1-CUL1 inh inactive.
For O=C1NN(c2cccc(Cl)c2)C(=O)/C1=C/c1cccs1 the results were ROC1-CUL1 inh inactive.
`Cc1nc(C)c(C(=O)N(C)C2CCCN(Cc3ccccc3F)C2)s1` (stereo not given) gave ROC1-CUL1 inh inactive.
`COc1cc(/C=C2\SC(=S)N(/N=C/c3cc(OC)c(O)cc3Cl)C2=O)c(Cl)cc1O` gave ROC1-CUL1 inh 45.5.
COc1ccc(-n2nc3ccc(NC(=O)C(C)(C)C)cc3n2)cc1 was read as ROC1-CUL1 inh inactive.
Screening Cc1ccccc1N1OC2C(=O)N(c3ccccc3Cl)C(=O)C2C1c1ccc(N(C)C)cc1 (stereo not given) returned ROC1-CUL1 inh inactive.
CCOc1ccccc1NC(=O)c1sc2nc(-c3ccc(F)cc3)ccc2c1N was read as ROC1-CUL1 inh inactive.
CC(=O)Oc1ccc(O)c2c1C(=O)C=CC2=O was read as ROC1-CUL1 inh 105.
Cn1c(=O)c2c(ncn2CC(=N)N2CCCCC2)n(C)c1=O was read as ROC1-CUL1 inh inactive.
`Cc1cc(C)n(-c2ccc(NC(=O)Cn3ncc(N(C)C)cc3=O)cc2)n1` gave ROC1-CUL1 inh inactive.
For O=C1/C(=C\c2cccs2)C(c2ccccc2)=NN1c1ccc(Cl)c(Cl)c1 the results were ROC1-CUL1 inh inactive.
`CC(=O)n1c2c(c3ccccc31)OC(=N)C(C#N)C2c1cccs1` (stereo not given) gave ROC1-CUL1 inh inactive.
COc1ccc2c(c1)C(=O)Cc1ccccc1O2 was read as ROC1-CUL1 inh 67.4.
`O=C1c2ccccc2C(=O)C(O)(O)C1(O)O` gave ROC1-CUL1 inh 99.9.
O=C(CN1CCN(c2ccc(F)cc2)CC1)N1CCN(c2ccccc2)CC1 was read as ROC1-CUL1 inh inactive.
C=CCc1cc(/C=c2/sc3n(c2=O)C(c2cccc(OC)c2OCC)C(C(=O)OCC)=C(C)N=3)cc(OC)c1O (stereo not given) was read as ROC1-CUL1 inh inactive.
Screening N#CCc1nsc2ccccc12 returned ROC1-CUL1 inh inactive.
`O=C(Nc1cc2nc3ccccc3nc2cc1NC(=O)c1cccc([N+](=O)[O-])c1)c1cccc([N+](=O)[O-])c1` gave ROC1-CUL1 inh inactive.
Screening N#CC1(S(=O)(=O)c2ccccc2)CCCCC1 returned ROC1-CUL1 inh inactive.
N#Cc1c(SCC(=O)c2ccc(F)cc2)nc2c(c1-c1cccnc1)CCC2 was read as ROC1-CUL1 inh inactive.
`C[n+]1c2ccccc2n2nc3c(cc21)c1cccc2cccc3c21` gave ROC1-CUL1 inh inactive.
`CCOC(=O)COc1cc(Br)c(/C=C2/SC(=O)N(CC)C2=O)cc1OC` gave ROC1-CUL1 inh inactive.
CCOc1cc(/C=C2\C(=O)NC(=O)N(c3ccc(C45CC6CC(CC(C6)C4)C5)cc3)C2=O)c(Br)cc1O was read as ROC1-CUL1 inh 91.
For Nc1c(C=C2C=C(Cl)C(=O)C(Cl)=C2)c(=O)nc2sc(C34CC5CC(CC(C5)C3)C4)nn12 the results were ROC1-CUL1 inh 76.
O=c1/c(=C\c2ccc3c(c2)OCO3)sc2n1C(c1ccccc1Cl)C1=C(N=2)c2ccccc2CC1 (stereo not given) was read as ROC1-CUL1 inh inactive.
Cc1[nH]n(-c2ccccc2)c(=O)c1/C=N/NC(=O)Cc1ccc(Br)cc1 was read as ROC1-CUL1 inh inactive.
Screening CCCc1nn(C)c(-c2nn3c(Cc4ccccc4C)nnc3s2)c1Cl returned ROC1-CUL1 inh inactive.
Screening COc1cc(C=C2C(=O)NC(=S)NC2=O)c(Cl)cc1O returned ROC1-CUL1 inh inactive.
`Cc1ccccc1-c1nc(CN(C)Cc2nccs2)c(C)o1` gave ROC1-CUL1 inh inactive.
`COC(=O)c1c(-c2ccc(F)cc2)csc1NC(=O)c1ccc(C)c(C)c1` gave ROC1-CUL1 inh inactive.
Screening CCNC(=O)N1CCC(Cn2cc(-c3cccc(C(=O)O)c3)nn2)CC1 returned ROC1-CUL1 inh inactive.
`CCc1ccc(/C=C2\C(=O)NN(c3ccc(C)cc3)C2=O)cc1` gave ROC1-CUL1 inh 45.
Cc1ccc(/C=C2\C(=O)Nc3ccc(Br)cc32)cc1C was read as ROC1-CUL1 inh inactive.
`O=c1c(-c2ccc(Cl)cc2Cl)coc2c(CN3CCCCC3)c(O)ccc12` gave ROC1-CUL1 inh inactive.
Cc1[nH]n(-c2ccccc2)c(=O)c1C(C[N+](=O)[O-])c1ccc(Br)cc1 (stereo not given) was read as ROC1-CUL1 inh 69.7.
O=S(=O)(NCc1ccc2c(c1)OCO2)c1cccc(F)c1 was read as ROC1-CUL1 inh inactive.
For Cc1ccc(/C=C/c2ccc3cc(/C=C/c4ccc(C)cc4)ccc3c2)cc1 the results were ROC1-CUL1 inh inactive.
Screening CCCCCCN1C(=O)NC(=O)/C(=C\c2ccc3c(c2)OCO3)C1=O returned ROC1-CUL1 inh inactive.
`O=C(Nc1ccc2nc(SCC(=O)N3CCCC3)sc2c1)c1cccc(Cl)c1` gave ROC1-CUL1 inh inactive.
Screening CC(/C=C1\SC(=S)N(c2cccc(C(=O)O)c2)C1=O)=C\c1ccccc1 returned ROC1-CUL1 inh 66.
`CSc1nc(-c2ccc(C)cc2)[nH]c(=O)c1C#N` gave ROC1-CUL1 inh inactive.
CC1(C)Oc2ccccc2C(=O)C1Br (stereo not given) was read as ROC1-CUL1 inh inactive.
Screening COCCCNc1nc2c(c(=O)n(C)c(=O)n2C)n1Cc1ccccc1 returned ROC1-CUL1 inh inactive.
For C=CCc1cc(/C=c2/sc3n(c2=O)C(c2ccc(OC)cc2OC)C(C(=O)OCC)=C(C)N=3)cc(OC)c1O (stereo not given) the results were ROC1-CUL1 inh inactive.
`COc1cc(C2C3=C(CC(C)(C)CC3=O)OC(=N)C2C#N)ccc1OCc1ccccc1` (stereo not given) gave ROC1-CUL1 inh inactive.
`C=CCOc1ccc(C2C(C(=O)OCC)=C(C)N=c3s/c(=C\c4cc(I)c(O)c(OC)c4)c(=O)n32)cc1` (stereo not given) gave ROC1-CUL1 inh 37.0.
